Vaccinia mCherry: vaccinia inhibition (mCherry reporter). 310,000 tested, 0.63% active. Vaccinia virus mCherry reporter infection, fluorescence. AID 720579. Potency, µM (doses to about 36.5 µM), usual class: inhibitors; calls by dose curve; tested in A549 cells; also: nearly all actives have a fitted effect of over 35% in size
LASV entry inh: blocks Lassa virus binding to or entry into cells. Potency, µM (highest dose often 37.9 µM), most hits filed as inhibitors. 300,000 tested, 1.2% active. Lassa virus pseudotype entry inhibition, cell reporter; calls by dose curve; tested in HEK293 cells; also: nearly all actives have a fitted effect of over 50% in size
Vaccinia Venus: inhibitors of vaccinia virus (Venus reporter); Vaccinia virus Venus reporter expression, fluorescence; Potency, µM (series often up to 36.5 µM), actives largely listed as inhibitors; 330,000 tested, 0.46% active; AID 720580; calls by dose curve; tested in A549 cells; also: nearly all actives have a fitted effect of over 30% in size
HCMV inh: blocks human cytomegalovirus replication; HFF cells, HCMV-luciferase reporter, 72 h; hits give low values; activity change, negative = inhibition, % at 57.5 µM; 410,000 tested, 4.5% active; AID 1259415; in the data active = activity change below about -60%; inconclusive = no clear call, values can overlap the other calls; inactive = above about -39%
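Human foreskin fibroblasts infected with luciferase-reporter HCMV at MOI 1 PFU/cell, compounds at two doses. Luciferase measured 72 h post infection; normalized to buffer-only basal and Salinomycin (10uM) controls.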
FMDV inh: blocks foot and mouth disease virus | Potency, µM (titrated, usually from 57.9 µM), most hits filed as inhibitors | 410,000 tested, 1.2% active | FMDV antiviral cell-based qHTS | AID 1159524; calls by dose curve; tested in HEK293T cells; also: read-out not given here; nearly all actives have a fitted effect of over 45% in size
Marburg entry inh: blocks Marburg virus binding to or entry into cells; Potency, µM (series often up to 37.8 µM), actives largely listed as inhibitors; Marburg virus pseudotyped entry inhibition, cell reporter; 300,000 tested, 1.8% active; calls by dose curve; tested in HEK293 cells
A number is an active result; – = inactive; ? = inconclusive; · = no result shown; ! = repeats disagree; [ ] = another dose, or the depositor's remark. Shown are actives, neighbours in structure and some others; about 6.5% of the full set was active somewhere.

SMILES | Vaccinia mCherry | LASV entry inh | Vaccinia Venus | HCMV inh | FMDV inh | Marburg entry inh
CC(=O)Nc1nc(C)c(-c2csc(Nc3cccc([N+](=O)[O-])c3)n2)s1 | 5µM | ? | ? | – | – | 14µM
CC(C)c1nc(SCC(=O)N2CC(=O)Nc3ccccc32)c2ccccc2n1 | ? | ? | ? | -87.2 | 15.8µM | ?
Cc1ccc(C)c(OCCCCN2CCCCC2)c1 | · | · | · | – | – | ·
CCOc1cc(-c2ccc3c(c2)OCO3)cc(=[O+]CC)c2c(C)oc(C)c12 | – | · | – | · | · | ·
CCC(=O)Nc1ccc(CC)cc1-c1nc2ccccc2n(CC(=O)Nc2ccccc2C)c1=O | – | – | – | – | – | –
Cc1ccc(-n2nnnc2SCn2nnc3ccccc3c2=O)c(C)c1 | · | ? | · | -86 | ? | –
COc1ccc2c(c1)CC/C(=C\Nc1ccc3c(c1)OCO3)C2=O | – | ? | – | – | · | ?
Nc1nc(Nc2ccccc2)sc1C(=O)c1ccccc1 | ? | ? | 28.2µM | -88.3 | – | –
Cn1c(=O)c2c(nc(N3CCN(c4ccccn4)CC3)n2Cc2ccccc2Cl)n(C)c1=O | · | 21µM | · | – | – | ?
CC(C)(C)c1ccc(O[C@@H]2[C@H](O)CO[C@@H]2/C=C/C#Cc2ccccc2)cc1 | · | · | · | · | · | –
COc1ccc2nc(NC(=O)c3nc(S(=O)(=O)Cc4ccccc4)ncc3Cl)sc2c1 | – | ? | – | -101 | 25µM | ?
Cc1cc(=O)c(C(=O)NCCc2ccccn2)c2n1-c1ccccc1SC(c1cccs1)C2 (configuration not stated) | – | · | – | · | – | ·
COc1ccccc1NC(=O)c1ccc(S(=O)(=O)N(C)c2ccccc2OC)cc1 | · | · | · | – | ? | ·
CCOC(=O)/C=C/[C@H](C)NC(=O)C(F)(F)F | · | · | · | – | · | ·
Cc1cccc(C)c1Nc1c(-c2cccs2)nc2ncccn12 | – | – | – | – | – | ?
NC(=O)c1cn(C2OC(CO)C(O)C2O)c2ncnc(N)c12 (configuration not stated) | 0.32µM | 0.29µM | 0.32µM | -97 | ? | 0.073µM
CCOc1ccc(NC(=O)CC2C(=O)N(c3ccc(Cl)cc3)C(=O)N2Cc2cccs2)cc1 (configuration not stated) | – | – | – | – | – | ·
CCCCNC(=O)c1ccc(NS(=O)(=O)c2ccc3[nH]c(=O)[nH]c3c2)cc1 | – | – | – | – | – | –
O=C(C1CCCN(c2ncnc3c2nc2n3CCCCC2)C1)N1CCN(c2ccccc2)CC1 (configuration not stated) | · | · | · | -62 | ? | ·
O=C(O)c1cc(/C=C/c2ccc(N3CCOCC3)cc2)nc2ccccc12 | – | ? | – | – | 10µM | ?
COCCN(C(=O)CCc1ccccc1OC)c1nnc(-c2cccnc2)s1 | · | · | · | -61 | ? | ·
O=C(O)c1cccc(NC(=O)c2ccc(COc3ccc(Cl)cc3)cc2)c1 | · | · | · | – | – | ·
COc1cccc2sc(NN)nc12 | – | – | – | – | – | –
CC(C)[C@H]1COCCS(=O)(=O)N1Cc1ccccc1F | ? | · | 1µM | – | – | ·
COc1cc(C(=O)Nc2ccc(C)cc2)c2ccccc2n1 | – | ? | – | -60 | – | ?
SMILES | Vaccinia mCherry | LASV entry inh | Vaccinia Venus | HCMV inh | FMDV inh | Marburg entry inh
Nc1nc(N)c2snnc2n1 | – | · | – | · | · | ·
c1ccc(Nc2nc(-c3ccccc3)nc3ccccc23)cc1 | · | · | · | – | – | ·
Cc1cnc(-n2ncc(C(=O)N(C)CCc3ccccn3)c2-c2cccs2)nc1-c1ccc(F)cc1 | – | · | – | · | – | ·
COc1ccc2nc(NC(=O)c3cccc(-c4cc5ccccc5oc4=O)c3)sc2c1 | ? | ? | 13µM | – | – | ?
Cc1nn(C)c(C(=O)NCc2ccc(Cl)cc2)c1Cl | – | – | – | -80 | ? | ?
O=C(O)c1ccc(-[n+]2c(-c3ccccc3)cc(-c3ccccc3)cc2-c2ccccc2)cc1 | – | · | – | – | – | ·
CC(=O)N1Cc2ccccc2C(C)CC12CCCC2 (configuration not stated) | – | – | – | – | 25µM | –
CCn1cc(C(=O)NCc2ccc(Cl)cc2)c(=O)c2cc(S(=O)(=O)N(C)C3CCCCC3)ccc21 | – | ? | ? | – | – | 2.8µM
O=S(=O)(c1ccccc1)c1nnn2c1nc(NCc1cccs1)c1sccc12 | ? | – | ? | – | – | ·
O=C(COC(=O)CCN1C(=O)/C(=C\C=C\c2ccccc2)SC1=S)Nc1ccc(Br)cc1 | – | – | – | -74 | ? | ?
CCN(c1ccccc1)S(=O)(=O)c1ccc(Cl)c(NC(=O)CSc2ncn[nH]2)c1 | – | – | – | -101 | – | –
COc1ccc(Nc2c3c(nc4ccccc24)CCCC3)cc1OC | ? | – | – | – | – | 8.91µM
C/C=C/c1ccc(O)c(OC)c1 | – | · | – | – | – | ·
Cc1ccc(C2CC(c3ccccc3)=NN2c2ccc(S(N)(=O)=O)cc2)cc1 (configuration not stated) | – | · | – | – | – | ·
Cc1ccc(S(=O)(=O)CC(=O)Nc2nc(C(C)(C)C)cs2)cc1 | – | 3.66µM | – | – | – | –
CC(C)Cn1c(N)c(C(=O)COC(=O)c2ccc(Br)cc2)c(=O)n(C)c1=O | · | · | · | – | 32µM | ·
COC(=O)c1sc2nc3c(c(-c4cccs4)c2c1N)CCCC3 | – | – | – | ? | – | –
Cc1ccc2nc(-c3ccccn3)c(Nc3ccc(F)cc3)n2c1 | ? | ? | ? | -94 | ? | ?
C=CCNC(=S)Nc1sc2c(c1C(=O)OCC)CCN(C(=O)OCC)C2 | · | ? | – | – | – | ?
CC(=O)Nc1ccc(S(=O)(=O)Nc2nccc(/C=C/c3ccc(Cl)cc3)n2)cc1 | – | ? | – | -73 | – | ?
CCn1c(=O)cc(OCC(=O)N2CCN(c3cccc(C)c3C)CC2)c2ccccc21 | – | ? | – | – | 20µM | –
O=C1C(=C(I)I)c2ccccc2-c2ccccc21 | ? | ? | ? | -100 | 18µM | ?
COc1ccc(-n2ncc3c(N4CCC(C)CC4)ncnc32)cc1 | – | · | – | – | – | ·
Cc1ccc(C)c(OCCn2cc(C(=O)O)c3ccccc32)c1 | – | – | – | – | – | –
COC1=C(OC)C(=O)c2ccccc2C1=O | – | 21µM | – | · | · | ?
CCC1CN(C(=O)N2CCC(C(=O)NCc3cccc(C)c3)CC2)c2ccccc2O1 (configuration not stated) | – | – | – | – | ? | ·
O=C(Nc1nc(-c2ccc3c(c2)OCCO3)cs1)C1CC(=O)N(c2ccc3c(c2)OCCO3)C1 (configuration not stated) | – | · | ? | · | · | ·
COc1ccc(NC(=O)Cn2c(=O)c3cccn3c3ccccc32)cc1 | – | – | – | – | – | ·
COc1ccccc1NC(=O)Cn1nnc(-c2ccccc2NS(=O)(=O)c2ccccc2)n1 | ? | ? | – | -67 | ? | ?

From PubChem
